Test results reported in PubChem BioAssay.
Calls of active or inactive are those of the source. Unless noted, no rule for the calls is given here.

Columns and labels:
[1] = compounds binding Alexa647 anti-His antibody – biochemical, small-molecule microarray, 635 nm fluorescence, artefact control for SMM control protein annotation, primary screen (AID 1128); settings: higher = more signal;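 also: score merges feature fluorescence with signal-to-noise for each printed compound spot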
[2] = test system: Human papillomavirus type 1a E7 protein (residues 1-88); assay: HPV1a E7 small-molecule binders, primary screen, biochemical, small-molecule microarray, residues 1-88, 635 nm (AID 1129); settings: small-molecule microarray binding, fluorescence 635 nm; higher = more signal
[3] = biological target: Focal adhesion kinase 1 (Homo sapiens) (UniProt Q05397); assay: PTK2 protein binding on printed compound slides – biochemical, small-molecule microarray, 635/667 nm fluorescence, BSA, DTT, primary screen (AID 1130); settings: 635 nm fluorescence, higher = more signal;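 also: composite of spot emission at 667 nm and signal to noise over triplicate slides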
[4] = test system: Fibrinogen (Alexa647-labelled); assay: Alexa647-fibrinogen binding to printed small molecules – biochemical, small-molecule microarray, 635/667 nm fluorescence, artefact control for SMM control-protein annotation, profiling panel (AID 1131); settings: fibrinogen-A647 binding fluorescence, higher = more signal;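 also: z-score merges 667 nm fluorescence with per-spot signal-to-noise over triplicate slides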
[5] = biological target: Follistatin (Homo sapiens) (UniProt P19883); assay: FST protein binding to printed compounds – biochemical, small-molecule microarray, 635/667 nm fluorescence, primary screen (AID 1132); settings: 635 nm fluorescence, higher = more signal
[6] = biological target: Fibroblast growth factor 2 (Homo sapiens) (UniProt P09038); assay: basic fibroblast growth factor binding to printed compounds – biochemical, small-molecule microarray, 635/667 nm fluorescence, primary screen (AID 1133); settings: FGF2, fluorescence 635/667, higher = more signal
[7] = JC-1 mitochondrial potential readout, lung cancer cells – cell-based, A549, JC-1 fluorescence, basal, 24 h, 100 nL, profiling panel (AID 1138); settings: higher = more signal;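 also: A549 lung adenocarcinoma cells under basal conditions with no added stimulus; test concentration not given here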
Lefty1 = Lefty1 protein binding to printed compounds – biochemical, small-molecule microarray, 635/667 nm fluorescence, primary screen (AID 1139); settings: fluorescence 635/667, higher = more signal
[8] = test system: wheat germ agglutinin (Triticum aestivum), Alexa647-labelled; assay: Alexa647-WGA lectin binding to printed small molecules – biochemical, small-molecule microarray, 635/667 nm fluorescence, artefact control for SMM control-protein annotation, profiling panel (AID 1140); settings: WGA-A647 binding, 635 nm fluorescence, higher = more signal;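 also: score merges 667 nm feature emission with signal to noise over triplicate slides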
[9] = biological target: Luciferin 4-monooxygenase (Photinus pyralis) (UniProt P08659); assay: inhibition of purified Photinus pyralis luciferase – biochemical, luminescence, purified enzyme, 2006 set, primary screen (AID 1141); settings: purified firefly luciferase, SteadyGlo luminescence, 30 min; higher = more signal, called active from +8 up or from −8 down;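 also: cell-free assay with purified firefly luciferase at 100 ng per well in PBS; test concentration not given here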
[10] = test system: Wnt5a (protein binding on small-molecule microarray); assay: small molecules binding Wnt5a protein – biophysical, small-molecule microarray, 635/667 nm fluorescence, primary screen (AID 1142); settings: 635 nm fluorescence, higher = more signal;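 also: fluorescence read at 667 nm with signal to noise per printed feature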
[11] = ATP-based viability of Huh7 replicon cells – cell-based, CellTiter-Glo luminescence, basal, 48 h, cytotoxicity control for HCV replication inhibitor project, primary screen (AID 1143); settings: higher = more signal, called active from +8 up or from −8 down;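 also: Huh7 hepatoma cells carrying a hepatitis C replication reporter with no stimulus; test concentration not given here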
[12] = Pseudomonas biofilm growth suppression – PAO1 strain, BacTiter-Glo luminescence, LB-PBS, primary screen (AID 1144); settings: P. aeruginosa PAO1 biofilm, 12 h, higher = more signal
[13] = basal CRE-LacZ reporter activity in PC12 – cell-based, unstimulated, primary screen (AID 1145); settings: no forskolin, luminescence, 4.5 h, higher = more signal, called active from +8 up or from −8 down
[14] = forskolin-driven CRE-LacZ activity in PC12 – cell-based, CRE-LacZ reporter, forskolin-stimulated, primary screen (AID 1146); settings: luminescence, 4.5 h, higher = more signal, called active from +8 up or from −8 down;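 also: PC12 cells with 6xCRE LacZ reporter stimulated by forskolin 10 µM; beta-galactosidase reporter signal reflecting CREB driven transcription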
[15] = biological target: Streptavidin (Streptomyces avidinii) (UniProt P22629); assay: compounds binding control protein streptavidin – biophysical, small-molecule microarray, 635/667 nm fluorescence, artefact control for SMM compound annotation, primary screen (AID 1147); settings: higher = more signal;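 also: signal reflects streptavidin binding to arrayed compounds as a control protein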
[16] = probe aInhba binding on compound microarray – biochemical, small-molecule microarray, 635/667 nm fluorescence, primary screen (AID 1148); settings: higher = more signal;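 also: score merges 667nm spot fluorescence with signal-to-noise for antibody binding to printed compounds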
Torsin-1A (Homo sapiens) [17] = biological target: Torsin-1A (Homo sapiens) (UniProt O14656); assay: TOR1A wild-type binding on microarray – cell lysate, small-molecule microarray, lysate, 635/667 nm, primary screen (AID 1149); settings: COS7 hTOR1A-WT lysate, 635 nm fluorescence, higher = more signal
Torsin-1A (Homo sapiens) [18] = biological target: Torsin-1A (Homo sapiens) (UniProt O14656); assay: torsin A mutant lysate binding on microarrays – cell lysate, small-molecule microarray, COS7 lysate, 635/667 nm fluorescence, primary screen (AID 1150); settings: COS7 hTOR1A mutant lysate, 635 nm fluorescence, higher = more signal;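 also: score pools 667 nm emission and signal to noise measuring lysate protein binding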
[19] = test system: Sonic hedgehog protein (Shh); assay: Sonic hedgehog microarray binding compounds – biochemical, small-molecule microarray, 635/667 nm fluorescence, primary screen (AID 1151); settings: 635 nm fluorescence, higher = more signal;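 also: Shh protein binding to compounds spotted on small-molecule microarray slides; score combines spot fluorescence intensity with signal-to-noise across triplicate slides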

Chain of Luciferin 4-monooxygenase (Photinus pyralis) (P08659 whole entry, looked up): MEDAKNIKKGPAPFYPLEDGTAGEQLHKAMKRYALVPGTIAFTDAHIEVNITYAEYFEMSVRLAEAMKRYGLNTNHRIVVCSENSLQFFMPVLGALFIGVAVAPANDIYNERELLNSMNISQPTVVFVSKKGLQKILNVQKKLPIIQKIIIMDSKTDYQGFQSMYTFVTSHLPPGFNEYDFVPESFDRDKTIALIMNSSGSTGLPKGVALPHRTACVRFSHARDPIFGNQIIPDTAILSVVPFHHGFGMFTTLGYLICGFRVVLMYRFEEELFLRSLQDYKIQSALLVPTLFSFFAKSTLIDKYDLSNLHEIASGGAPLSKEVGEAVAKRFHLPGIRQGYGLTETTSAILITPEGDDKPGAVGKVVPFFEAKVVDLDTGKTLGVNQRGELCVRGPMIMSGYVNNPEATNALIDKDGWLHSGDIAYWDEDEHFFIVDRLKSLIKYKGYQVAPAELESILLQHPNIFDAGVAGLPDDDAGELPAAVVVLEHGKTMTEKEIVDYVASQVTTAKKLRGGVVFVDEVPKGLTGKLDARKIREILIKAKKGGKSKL
Chain of Follistatin (Homo sapiens) (P19883 whole entry, looked up): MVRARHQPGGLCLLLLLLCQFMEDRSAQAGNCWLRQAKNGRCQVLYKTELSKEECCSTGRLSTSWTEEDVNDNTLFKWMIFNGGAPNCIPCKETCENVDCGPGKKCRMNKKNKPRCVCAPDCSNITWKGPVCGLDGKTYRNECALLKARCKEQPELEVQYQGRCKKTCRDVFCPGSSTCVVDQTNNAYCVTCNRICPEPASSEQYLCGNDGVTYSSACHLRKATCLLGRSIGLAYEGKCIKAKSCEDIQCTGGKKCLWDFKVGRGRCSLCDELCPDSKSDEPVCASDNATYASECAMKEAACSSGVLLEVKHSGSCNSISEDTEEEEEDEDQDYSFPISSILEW
Chain of Streptavidin (Streptomyces avidinii) (P22629 whole entry, looked up): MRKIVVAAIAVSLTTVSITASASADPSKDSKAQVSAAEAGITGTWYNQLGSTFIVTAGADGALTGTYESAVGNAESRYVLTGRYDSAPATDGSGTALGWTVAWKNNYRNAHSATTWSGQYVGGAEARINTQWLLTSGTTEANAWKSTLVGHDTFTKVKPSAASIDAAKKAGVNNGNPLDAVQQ
Chain of Focal adhesion kinase 1 (Homo sapiens) (Q05397 whole entry, looked up): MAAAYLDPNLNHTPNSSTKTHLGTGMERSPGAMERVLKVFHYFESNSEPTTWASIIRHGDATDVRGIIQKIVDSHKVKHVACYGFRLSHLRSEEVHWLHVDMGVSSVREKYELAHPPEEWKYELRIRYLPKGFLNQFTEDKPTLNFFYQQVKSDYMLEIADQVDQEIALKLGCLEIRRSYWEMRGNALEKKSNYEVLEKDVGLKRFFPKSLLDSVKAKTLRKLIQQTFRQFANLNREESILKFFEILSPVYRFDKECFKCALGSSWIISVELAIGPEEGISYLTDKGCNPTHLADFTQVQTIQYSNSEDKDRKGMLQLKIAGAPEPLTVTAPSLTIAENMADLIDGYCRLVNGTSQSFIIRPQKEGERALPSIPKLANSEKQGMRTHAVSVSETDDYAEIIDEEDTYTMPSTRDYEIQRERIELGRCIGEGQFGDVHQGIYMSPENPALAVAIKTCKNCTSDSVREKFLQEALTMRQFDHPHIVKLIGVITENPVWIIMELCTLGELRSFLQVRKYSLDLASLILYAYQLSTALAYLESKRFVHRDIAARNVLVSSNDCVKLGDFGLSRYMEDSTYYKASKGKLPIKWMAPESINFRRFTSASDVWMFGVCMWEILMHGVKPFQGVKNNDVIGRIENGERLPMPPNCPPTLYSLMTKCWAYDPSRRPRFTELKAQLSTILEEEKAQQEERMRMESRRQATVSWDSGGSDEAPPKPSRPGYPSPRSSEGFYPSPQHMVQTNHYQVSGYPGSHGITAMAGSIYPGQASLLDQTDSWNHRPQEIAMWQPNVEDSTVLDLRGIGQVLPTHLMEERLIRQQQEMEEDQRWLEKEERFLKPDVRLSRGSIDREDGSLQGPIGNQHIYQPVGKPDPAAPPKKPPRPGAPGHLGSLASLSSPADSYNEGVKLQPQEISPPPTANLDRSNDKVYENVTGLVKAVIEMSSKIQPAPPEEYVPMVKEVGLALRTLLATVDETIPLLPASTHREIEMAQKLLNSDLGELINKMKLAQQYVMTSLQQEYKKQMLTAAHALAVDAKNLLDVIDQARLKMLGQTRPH
Chain of Torsin-1A (Homo sapiens) (O14656 whole entry, looked up): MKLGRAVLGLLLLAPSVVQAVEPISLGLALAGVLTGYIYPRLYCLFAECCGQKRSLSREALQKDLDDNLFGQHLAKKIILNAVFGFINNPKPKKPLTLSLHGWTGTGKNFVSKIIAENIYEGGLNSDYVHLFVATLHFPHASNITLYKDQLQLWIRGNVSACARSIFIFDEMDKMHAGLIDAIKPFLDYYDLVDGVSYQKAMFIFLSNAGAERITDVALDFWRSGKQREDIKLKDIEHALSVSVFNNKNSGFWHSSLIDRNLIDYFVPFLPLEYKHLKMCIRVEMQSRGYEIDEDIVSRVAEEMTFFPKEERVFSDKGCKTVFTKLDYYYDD
Chain of Fibroblast growth factor 2 (Homo sapiens) (P09038 whole entry, looked up): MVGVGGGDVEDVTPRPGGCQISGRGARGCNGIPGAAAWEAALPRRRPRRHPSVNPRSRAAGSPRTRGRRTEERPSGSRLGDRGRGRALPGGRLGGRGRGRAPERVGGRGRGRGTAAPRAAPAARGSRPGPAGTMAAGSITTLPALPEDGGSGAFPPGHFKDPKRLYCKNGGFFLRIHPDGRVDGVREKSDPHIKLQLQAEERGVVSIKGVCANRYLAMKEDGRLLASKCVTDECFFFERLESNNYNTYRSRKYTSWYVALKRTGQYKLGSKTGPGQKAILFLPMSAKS

COC(=O)c1ccc(OC)c(/C=C\CC(CCc2ccccc2)OC(C)=O)c1 (stereo not given)
composite z-score [1]: -0.281 | composite z-score [2]: -0.133 | composite z-score [3]: 0.377 | composite z-score [4]: -0.177 | composite z-score [5]: 0.457 | composite z-score [6]: -0.293 | z-score [7]: 0.293 | composite z-score (Lefty1): 0.222 | composite z-score [8]: 0.476 | z-score [9]: -0.558 (inactive) | composite z-score [10]: -0.526 | z-score [11]: -0.785 (inactive) | z-score [12]: 0.245 (inactive) | z-score [13]: 1.04 (inactive) | z-score [14]: -0.0403 (inactive) | composite z-score [15]: 0.245 | composite z-score [16]: -0.182 | composite z-score (Torsin-1A (Homo sapiens) [17]): -0.813 | composite z-score (Torsin-1A (Homo sapiens) [18]): -0.152 | composite z-score [19]: 0.482

COCCOC(=O)N1C(=O)[C@@]2(c3cc(C#Cc4ccc(OC)cc4)ccc31)[C@H](C(=O)N1CCc3cc(OC)c(OC)cc3C1)[C@H]1C(=O)O[C@H](c3ccccc3)[C@H](c3ccccc3)N1[C@@H]2c1ccc(OCCO)cc1
composite z-score [1]: 0.839 | composite z-score [2]: 1.13 | composite z-score [3]: 0.5 | composite z-score [4]: 0.195 | composite z-score [5]: 1.19 | composite z-score [6]: 1.3 | z-score [7]: -1.79 | composite z-score (Lefty1): 0.88 | composite z-score [8]: 0.596 | z-score [9]: -1.23 (inactive) | composite z-score [10]: 0.4 | z-score [11]: -0.831 (inactive) | z-score [12]: -0.959 (inactive) | z-score [13]: -1.27 (inactive) | z-score [14]: -0.194 (inactive) | composite z-score [15]: 0.364 | composite z-score [16]: 0.124 | composite z-score (Torsin-1A (Homo sapiens) [17]): 0.666 | composite z-score (Torsin-1A (Homo sapiens) [18]): 0.528 | composite z-score [19]: 1.69

C=C(C)[C@@H]1CC=C(C(O)C2C=CC3C(=O)N(C4CCCCC4)C(=O)C3N2Nc2ccc(OC)cc2)CC1 (stereo not given in full)
composite z-score [1]: 0.736 | composite z-score [2]: 1.21 | composite z-score [3]: 0.589 | composite z-score [4]: 1 | composite z-score [5]: 1.17 | composite z-score [6]: 0.723 | z-score [7]: 0.677 | composite z-score (Lefty1): 0.606 | composite z-score [8]: 0.46 | z-score [9]: -0.392 (inactive) | composite z-score [10]: 0.187 | z-score [11]: -1.7 (inactive) | z-score [12]: -0.645 (inactive) | z-score [13]: 0.369 (inactive) | z-score [14]: -0.317 (inactive) | composite z-score [15]: 1.12 | composite z-score [16]: -0.0521 | composite z-score (Torsin-1A (Homo sapiens) [17]): -0.0445 | composite z-score (Torsin-1A (Homo sapiens) [18]): 0.6 | composite z-score [19]: 0.966

COCC1=C([C@H](O)CCc2ccccc2)[C@H](CO)[C@@H]2C(=O)N(C)C(=O)[C@@H]2C1
composite z-score [1]: -0.0971 | composite z-score [2]: -0.204 | composite z-score [3]: 0.0647 | composite z-score [4]: -0.114 | composite z-score [5]: 0.191 | composite z-score [6]: 0.584 | z-score [7]: 0.982 | composite z-score (Lefty1): 0.388 | composite z-score [8]: -0.368 | z-score [9]: -1.08 (inactive) | composite z-score [10]: -0.147 | z-score [11]: -0.398 (inactive) | z-score [12]: -0.668 (inactive) | z-score [13]: 0.496 (inactive) | z-score [14]: -1.67 (inactive) | composite z-score [15]: -0.11 | composite z-score [16]: -0.0313 | composite z-score (Torsin-1A (Homo sapiens) [17]): 0.389 | composite z-score (Torsin-1A (Homo sapiens) [18]): 0.414 | composite z-score [19]: 0.552

COc1cccc(C[C@H]2C[C@@H](CO[Si](C(C)C)(C(C)C)C(C)C)N3C(=O)[C@]4(C(C)=O)O[C@]23[C@H]2C(=O)N(C)C(=O)[C@H]24)c1
composite z-score [1]: 0.786 | composite z-score [2]: 1.04 | composite z-score [3]: 0.353 | composite z-score [4]: 0.674 | composite z-score [5]: 0.9 | composite z-score [6]: 0.865 | z-score [7]: 1.51 | composite z-score (Lefty1): 1.19 | composite z-score [8]: 0.425 | z-score [9]: 0.216 (inactive) | composite z-score [10]: 0.205 | z-score [11]: -4.4 (inactive) | z-score [12]: 0.0793 (inactive) | z-score [13]: 1.62 (inactive) | z-score [14]: 0.325 (inactive) | composite z-score [15]: 0.636 | composite z-score [16]: -0.008 | composite z-score (Torsin-1A (Homo sapiens) [17]): 0.0282 | composite z-score (Torsin-1A (Homo sapiens) [18]): 0.611 | composite z-score [19]: 1.09
